# Source: PubChem BioAssay
# N-glyco inh: N-linked glycosylation inhibition | AID 588692 | 360,000 tested, 0.23% active | reporter increase, % at 12.5 µM | D54 ERlucT glycosylation luciferase reporter, 24 h; percent of 100 nM tunicamycin response;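 active = mean luciferase reporter signal, scaled so untreated is 0 and the glycosylation-blocking control 100, at or above a set limit in every replicate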;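 note: luciferase carries N-glycosylation sites so blocking glycosylation raises the light; 0% = median of neutral control wells and 100% = median of 100 nM tunicamycin wells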
# CASP6 VEID inh: blocks human caspase-6 cleavage activity | P55212 | purified caspase-6, Z-VEID-R110 cleavage fluorescence | inhibition, % at 12.5 µM | 350,000 tested, 0.53% active | AID 686996;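 active = mean inhibition across replicates at least about 35%, with every replicate also reaching that limit, limit read from the data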;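 note: 0% = median of neutral control wells and 100% = no fluorescence left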
# LANA DNA inh: inhibitors of KSHV LANA C-terminal domain DNA binding | MBP-C-LANA/FAM-LBS DNA binding, fluorescence polarization | inhibition, % at 9 µM | 340,000 tested, 0.078% active | AID 504423;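 active = highest replicate inhibition at or above 60% at 9 µM, even if other replicates fall short; inactive = all replicates below 60% inhibition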;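 note: 0% = neutral control wells and 100% = 4 µM acridine orange control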
# Keap1 Nrf2 FP: disrupts human Keap1 binding to Nrf2 peptide; Q14145; Keap1 Kelch-Nrf2 peptide fluorescence polarization, 1536-well; inhibition, % at 9.4 µM; 340,000 tested, 0.15% active; in the data active = inhibition above about 12%;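 note: human Keap1 Kelch domain with fluorescein labeled Nrf2 9mer peptide probe; 0% = neutral control wells and 100% = peptide positive control; higher means more block of Keap1 binding to Nrf2 peptide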
# Target sequence (Q14145 whole entry, looked up, the tested form may be a part): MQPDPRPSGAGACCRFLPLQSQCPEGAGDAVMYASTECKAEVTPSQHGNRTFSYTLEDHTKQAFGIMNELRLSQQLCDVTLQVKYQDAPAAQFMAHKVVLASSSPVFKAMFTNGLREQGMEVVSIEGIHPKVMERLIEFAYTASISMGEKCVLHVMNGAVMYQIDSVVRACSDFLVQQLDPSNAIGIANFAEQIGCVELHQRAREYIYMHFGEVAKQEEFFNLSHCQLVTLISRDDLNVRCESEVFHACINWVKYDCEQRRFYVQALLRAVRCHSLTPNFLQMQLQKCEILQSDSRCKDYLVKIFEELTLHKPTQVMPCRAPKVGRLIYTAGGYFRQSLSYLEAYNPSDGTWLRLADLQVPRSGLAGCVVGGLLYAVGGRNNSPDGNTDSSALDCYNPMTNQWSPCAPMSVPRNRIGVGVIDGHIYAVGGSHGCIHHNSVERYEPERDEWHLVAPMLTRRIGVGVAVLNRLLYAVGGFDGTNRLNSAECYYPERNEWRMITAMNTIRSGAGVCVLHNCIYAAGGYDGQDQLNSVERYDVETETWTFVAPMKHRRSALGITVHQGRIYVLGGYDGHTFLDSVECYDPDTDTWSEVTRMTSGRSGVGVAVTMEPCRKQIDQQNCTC
# NSD2 HMT inh: inhibitors of human histone methyltransferase NSD2 | 310,000 tested, 0.54% active | NSD2 peptide methylation, AlphaScreen, 120 min | O96028 | AID 743445 | inhibition, % at 12.5 µM; in the data active = inhibition above about 50%
# HDAC3 inh: blocks human histone deacetylase 3. O15379. recombinant HDAC3, fluorogenic peptide/trypsin coupled, fluorescence. inhibition, % at 8.3 µM. 320,000 tested, 0.15% active; in the data active = inhibition above about 26%, passing the limit was not always enough
# * hit, by the source's call; x = not tested or not shown. In the library only some 1.1% were active in any assay of this set; here they are far more common.
SMILES,N-glyco inh,CASP6 VEID inh,LANA DNA inh,Keap1 Nrf2 FP,NSD2 HMT inh,HDAC3 inh
CCN1C(=O)c2cccc3c(S(=O)(=O)Nc4ccccn4)ccc1c23,50*,x,-1,0,x,3
Cc1ccc(-c2nnc3n2N=C(c2ccc(Br)cc2)CS3)cc1,-2,-4,0,-4,x,2
O=C1CN(Cc2ccccc2)C[C@@H]2[C@@H](c3ccc(-c4ccccc4F)cc3)[C@@H](CO)N12,x,-1,x,x,x,x
c1ccc(-c2cc(NCCN3CCCCC3)c3ccccc3n2)cc1,71*,x,-14,0,7,8
CCOCCCNC(=O)/C(C#N)=C/c1cc(Br)c(O)c(Br)c1,30*,x,5,-7,x,x
CCc1ccc(NS(=O)(=O)c2cc(OC)ccc2OC)cc1,3,58*,0,2,x,7
O=S(=O)([N-]c1nc2ccccc2nc1-n1cc[n+](Cc2ccccc2)c1)c1ccc(Cl)cc1,47*,-2,2,-3,-3,-6
Cc1ccc(S(=O)(=O)Nc2cccc3c2O[C@H](CN(C)Cc2ccc(C(F)(F)F)cc2)[C@H](C)CN([C@H](C)CO)C3=O)cc1,x,26,x,x,x,x
O=C(NN=Cc1ccc(O)cc1)C(=O)NN=Cc1ccc(O)cc1,0,0,0,-1,-1,x
C=CC[C@H](CC(=O)N(CCO)Cc1ccccc1)C(=O)NC[C@H](OC(=O)[C@@H](CC=C)CC(=O)OC(C)(C)C)c1ccccc1,1,3,-2,1,x,31*
C[C@@H]1CN([C@@H](C)CO)C(=O)c2cccc(NC(=O)C3CCCCC3)c2O[C@H]1CN(C)Cc1ccc(Cl)c(Cl)c1,x,-3,x,x,x,x
COc1ccc(/C=N\NC(=O)c2cc(O)c(O)c(O)c2)cc1COc1ccc(C(=O)OCC(C)C)cc1,1,44*,-1,-11,9,0
C/C(CC(=O)Nc1ccccn1)=N\NC(=O)C(=O)Nc1cccc(C)c1,1,x,-1,0,2,3
O=C(C[C@H]1CC[C@@H](NC(=O)Cc2cccnc2)[C@@H](CO)O1)Nc1ccccc1,x,1,x,x,x,x
O=C(O)c1ccccc1-c1ccc(/C=C/c2cc(C(F)(F)F)[nH]c(=O)n2)o1,-1,4,8,-234,11,x
COc1ccc(NC(=O)N(C)C[C@H]2Oc3ccc(NC(=O)Cc4ccccc4)cc3C(=O)N([C@@H](C)CO)C[C@@H]2C)cc1,x,0,x,x,x,x
CC(C)NC(=O)N(C)C[C@@H]1OCCCC[C@H](C)Oc2ccc(NS(=O)(=O)c3ccccc3)cc2C(=O)N([C@@H](C)CO)C[C@@H]1C,x,0,x,x,x,x
COC(=O)C1=C(C)NC(C)=C(C(=O)OC)C1c1ccc(-c2cccc([N+](=O)[O-])c2)o1,3,-3,1,-4,x,35*
CCOc1cc(/C=C2/C(=N)N3N=C(C)SC3=NC2=O)ccc1OS(=O)(=O)c1ccc(C)cc1,2,12,-1,2,3,-9
O=C(NCc1ccccc1)C1Cc2c(-c3cccc(F)c3)ccnc2O1 (stereo unspecified),35*,5,x,x,-1,x
O=C1NNC(c2ccccc2)=N/C1=C\c1ccccc1Cl,7,30,35,-13,93*,x
C=CCn1c(SCC(=O)c2ccc(O)c(O)c2)nnc1-c1cccc(C)c1,-5,21,0,-6,x,5
CN1C(=O)CSc2ccc(NC(=O)Nc3ccccn3)cc21,31*,5,5,2,2,1
CCCC(=O)n1nc(-c2ccco2)nc1SCc1ccccc1,2,x,0,-7,x,48*
CC(C)C[C@H](NC(=O)c1[nH]cnc1C(=O)Nc1ccc(CNC(=O)OC(C)(C)C)cc1)C(=O)OCc1ccccc1,-1,0,2,-4,x,3
SMILES,N-glyco inh,CASP6 VEID inh,LANA DNA inh,Keap1 Nrf2 FP,NSD2 HMT inh,HDAC3 inh
Cc1ccc2nc(-c3ccccc3)cn2c1,-20,x,1,-7,x,-21
C[C@H](CO)N1C[C@H](C)[C@H](CN(C)Cc2ccc(Oc3ccccc3)cc2)Oc2c(NS(=O)(=O)c3ccc(Cl)cc3)cccc2C1=O,x,0,x,x,x,x
CN(CC(=O)Nc1cccc(F)c1)C(=O)c1ccc(OCc2ccccc2)cc1,-2,-1,3,-1,-2,1
CC(OC(=O)c1n[nH]c2ccccc12)C(=O)Nc1ccccc1[N+](=O)[O-] (stereo unspecified),-3,36*,-2,-4,0,7
C[C@H]1CN([C@@H](C)CO)C(=O)Cc2cc(NS(=O)(=O)c3cccs3)ccc2O[C@H]1CN(C)C(=O)Nc1ccc(C(F)(F)F)cc1,x,1,x,x,x,x
Cc1ccc(S(=O)(=O)N(C)C[C@H]2OCCCC[C@@H](C)Oc3ccc(NS(C)(=O)=O)cc3C(=O)N([C@H](C)CO)C[C@H]2C)cc1,x,2,x,x,x,x
O=C(Cc1cccnc1)N1[C@@H](CO)[C@@H](c2ccccc2)[C@@H]1CNCC1CCC1,x,3,x,x,x,x
CN1N=C(N)c2cn(C3OC(COP(=O)(O)O)C(O)C3O)c3ncnc1c23 (stereo unspecified),-3,46*,2,-2,-25,x
COc1ccc(CCNC(=O)c2cc(-c3ccco3)on2)cc1OC,63*,-3,0,0,-4,0
CC1CCN(S(=O)(=O)c2ccc(NC(=O)Cn3nnc(-c4ccccc4)n3)cc2)CC1,47*,x,-2,-3,x,4
COc1cccc(-c2cn(CC[C@H]3CC[C@@H](NC(=O)CN(C)C)[C@H](CO)O3)nn2)c1,x,-2,x,x,x,x
CCS(=O)(=O)Nc1ccc2c(c1)C(=O)N(C)[C@H]1CC[C@@H](CC(=O)NCc3ccccc3F)O[C@H]1CO2,x,3,x,x,x,x
O=C(O)c1ccc(-c2ccc(/C=C3\NC(=O)N(Cc4ccc(Cl)cc4)C3=O)o2)cc1Cl,0,65*,34,-3,129*,x
O=C(Oc1cccc(-n2cnnn2)c1)c1ccco1,2,x,4,-3,1,32*
O=C(O)c1ccc2c(c1)[C@@H]1C=CC[C@@H]1[C@H](c1ccccn1)N2,2,x,98*,6,x,7
Cc1ccc(-c2nnn(CC(=O)Nc3ccc(S(=O)(=O)N4CCC(C)CC4)cc3)n2)cc1,21,x,1,-6,-1,4
CCC(=O)N(C)C[C@H]1Oc2cc(-c3ccncc3)ccc2S(=O)(=O)N([C@H](C)CO)C[C@H]1C,x,-1,x,x,x,x
CO[C@H]1CN(C)C(=O)c2ccc(NC(=O)C3CC3)cc2OC[C@@H](C)N(C(=O)Cc2ccccn2)C[C@@H]1C,x,1,x,x,x,x
CN(C)c1ccc(-c2[nH][nH]c(=O)c2NC(=O)c2ccccn2)cc1,7,99*,x,x,x,x
CCN1c2ccccc2N(C)C1(C)c1ccccc1 (stereo unspecified),0,x,21,2,63*,4
COc1cccc(-c2ccc([C@H]3[C@H](CO)N(C(C)=O)C34CN(C(C)=O)C4)cc2)c1,x,-1,x,x,x,x
Cc1[nH]n(C2=NCCS2)c(=O)c1N=Nc1ccccc1,4,4,1,3,5,60*
O=C(C1CCC1)N1C[C@@H]2[C@H](c3ccccc31)[C@H](CO)N2C(=O)c1ccccc1F,x,-2,x,x,x,x
